For part of these data: Entries with a potency or affinity are not part of this list. Calls of active or inactive are those of the source.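 The calls were made as follows, unless noted: active = compound raising the membrane signal above positive-control mean plus 3 SD in both repeats, and a primary screen hit; inactive = the rest.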
Key:
[1] = tested on: TRPC4 beta (transient receptor potential cation channel C4), mouse; test: activators of mouse TRPC4 channel, confirmation, cell-based, Fluo4 calcium, HEK293 TRPC4beta/mu-opioid, duplicates, 10 µM (AID 2426;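 active = fluorescence ratio normalized to control raised more than 50% in primary screen plus both repeat runs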); conditions: Fluo4 calcium fluorescence, at 10 µM; active compounds read high
[2] = tested on: transient receptor potential cation channel C4 beta (TRPC4), mouse; test: activators of mouse TRPC4 channel, confirmation, cell-based, second round, Fluo4, HEK293 TRPC4beta/mu-opioid, 1 µM (AID 2461;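 active = primary screen active and over 50% activation in each of two duplicate runs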); conditions: Fluo4 calcium fluorescence, at 1 µM; active compounds read high
[3] = tested on: TRPC4 (transient receptor potential cation channel C4 beta), mouse; test: positive allosteric modulators of mouse TRPC4, confirmation, cell-based, second round, Fluo-4, HEK293 TRPC4beta/mu-opioid, 1 µM (AID 2554;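 active = primary screen hit whose fluorescence ratio, in both repeats, exceeds the weak agonist control mean by 3 SD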); conditions: DAMGO EC20, Fluo-4 calcium flux, at 1 µM; active compounds read high
[4] = tested on: TRPC4 beta (transient receptor potential cation channel C4), mouse; test: positive allosteric modulators of mouse TRPC4, confirmation, cell-based, Fluo-4, HEK293 TRPC4beta/mu-opioid (AID 2555;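 active = primary screen hit whose calcium fluorescence ratio, in both repeats, exceeds the weak agonist control mean by 3 SD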); conditions: DAMGO EC20, Fluo-4 calcium flux, at 10 µM; active compounds read high
[5] = target: Short transient receptor potential channel 4 (Mus musculus) (UniProt Q9QUQ5); test: inhibitors of mouse TRPC4 channel, confirmation, cell-based, Fluo4, HEK293 TRPC4beta/mu-opioid (AID 2636;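 active = calcium signal cut by more than 3 SD below the full-agonist control yet still positive, in both repeats and the earlier primary screen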); conditions: DAMGO, Fluo4 calcium flux, at 10 µM; active compounds read high
Chain of Short transient receptor potential channel 4 (Mus musculus) (Q9QUQ5 whole entry, looked up): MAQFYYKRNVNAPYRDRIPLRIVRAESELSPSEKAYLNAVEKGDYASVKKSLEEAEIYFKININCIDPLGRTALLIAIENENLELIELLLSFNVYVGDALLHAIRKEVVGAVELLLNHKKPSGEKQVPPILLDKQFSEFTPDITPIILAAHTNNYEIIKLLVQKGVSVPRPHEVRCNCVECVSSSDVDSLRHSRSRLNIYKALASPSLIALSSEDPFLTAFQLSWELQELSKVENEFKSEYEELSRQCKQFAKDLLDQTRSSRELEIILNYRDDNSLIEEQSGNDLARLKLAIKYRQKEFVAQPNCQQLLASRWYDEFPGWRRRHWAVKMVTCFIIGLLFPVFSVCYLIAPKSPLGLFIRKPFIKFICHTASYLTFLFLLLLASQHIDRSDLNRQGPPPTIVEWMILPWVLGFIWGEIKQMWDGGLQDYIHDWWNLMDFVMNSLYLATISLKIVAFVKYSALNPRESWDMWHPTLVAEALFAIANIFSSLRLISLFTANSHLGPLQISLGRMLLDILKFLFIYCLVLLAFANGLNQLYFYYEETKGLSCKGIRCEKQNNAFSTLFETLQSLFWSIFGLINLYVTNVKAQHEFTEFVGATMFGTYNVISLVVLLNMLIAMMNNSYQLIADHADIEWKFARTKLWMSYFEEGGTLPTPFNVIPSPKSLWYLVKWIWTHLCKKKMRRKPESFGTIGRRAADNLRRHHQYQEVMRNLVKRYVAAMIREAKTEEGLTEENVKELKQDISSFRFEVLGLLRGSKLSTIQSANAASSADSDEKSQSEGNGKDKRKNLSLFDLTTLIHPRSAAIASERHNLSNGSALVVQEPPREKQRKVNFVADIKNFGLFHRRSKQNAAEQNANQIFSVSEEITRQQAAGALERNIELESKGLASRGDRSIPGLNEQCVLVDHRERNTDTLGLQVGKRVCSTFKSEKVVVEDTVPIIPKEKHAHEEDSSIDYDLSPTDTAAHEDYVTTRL

[6] = target: Short transient receptor potential channel 4 (Mus musculus) (UniProt Q9QUQ5); test: inhibitors of mouse TRPC4 channel, confirmation, cell-based, second round, Fluo4, HEK293 TRPC4beta/mu-opioid, 1 µM (AID 2637;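 active = calcium signal ratio cut to more than 3 SD under the fully stimulated control mean yet still positive, in both repeats and the primary screen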;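 as to inhibition: percent of integrated ratio relative to wells lacking test compound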); conditions: Fluo4 calcium flux, DAMGO, at 1 µM; active compounds read high
[7] = target: Short transient receptor potential channel 4 (Mus musculus) (UniProt Q9QUQ5); test: mouse TRPC4 channel activators, dose response, cell-based, HEK293 TRPC4/mu-opioid, Fluo-4 calcium (AID 434937;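 active = primary screen activator hit with a dose response curve and TRPC4 channel activation at any tested dose; inactive = no activation, no dose response, or not a primary hit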)
[8] = target: Short transient receptor potential channel 4 (Mus musculus) (UniProt Q9QUQ5); test: TRPC4 positive allosteric modulators, dose response, cell-based, HEK293 TRPC4/mu-opioid, Fluo-4 calcium, EC20 DAMGO (AID 434941;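 active = earlier screen potentiator hit that boosts the TRPC4 ion channel at some dose, with a dose response; inactive = no potentiation, no dose response, or not a prior hit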;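 also: calcium entry triggered by an EC20 dose of DAMGO at the co-expressed mu-opioid receptor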)
[9] = target: Short transient receptor potential channel 6 (Mus musculus) (UniProt Q61143); test: inhibition of mouse TRPC6 channel, confirmation, selectivity assay for TRPC4 inhibitor project, cell-based, HEK293, membrane potential dye, duplicate (AID 434948;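 active = active in primary screen and both duplicates, each dropping signal beyond three positive-control SD with fluorescence still positive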); conditions: HEK293 TRPC6, membrane potential dye fluorescence, at 10 µM, stimulated with maximal-effect acetylcholine; active compounds read high
Chain of Short transient receptor potential channel 6 (Mus musculus) (Q61143 whole entry, looked up): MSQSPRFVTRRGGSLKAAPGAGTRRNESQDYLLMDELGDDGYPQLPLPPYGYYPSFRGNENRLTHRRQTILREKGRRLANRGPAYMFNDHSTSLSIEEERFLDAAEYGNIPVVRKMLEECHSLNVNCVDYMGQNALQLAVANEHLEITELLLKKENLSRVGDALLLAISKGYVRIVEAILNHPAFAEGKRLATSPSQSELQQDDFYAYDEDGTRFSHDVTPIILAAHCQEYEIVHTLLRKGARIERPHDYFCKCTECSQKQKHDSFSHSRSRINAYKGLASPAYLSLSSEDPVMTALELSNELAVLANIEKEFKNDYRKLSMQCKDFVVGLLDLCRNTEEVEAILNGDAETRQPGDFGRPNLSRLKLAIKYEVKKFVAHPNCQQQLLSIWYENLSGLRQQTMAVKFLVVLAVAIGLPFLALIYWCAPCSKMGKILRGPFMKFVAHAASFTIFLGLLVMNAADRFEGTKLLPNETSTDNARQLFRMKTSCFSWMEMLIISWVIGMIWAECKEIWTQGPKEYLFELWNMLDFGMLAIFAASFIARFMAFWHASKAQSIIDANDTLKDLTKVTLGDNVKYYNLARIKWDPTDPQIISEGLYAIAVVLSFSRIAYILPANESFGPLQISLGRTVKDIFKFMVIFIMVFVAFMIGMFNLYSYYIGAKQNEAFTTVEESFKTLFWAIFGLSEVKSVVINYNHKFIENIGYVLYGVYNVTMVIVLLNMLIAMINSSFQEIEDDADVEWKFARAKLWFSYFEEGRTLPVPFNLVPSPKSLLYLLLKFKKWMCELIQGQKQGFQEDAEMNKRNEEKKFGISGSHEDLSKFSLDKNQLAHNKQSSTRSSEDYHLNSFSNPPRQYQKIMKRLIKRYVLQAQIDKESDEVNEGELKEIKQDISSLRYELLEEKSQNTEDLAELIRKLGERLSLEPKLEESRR

[10] = target: Short transient receptor potential channel 6 (Mus musculus) (UniProt Q61143); test: activation of mouse TRPC6 channel, confirmation, selectivity assay for TRPC4 activator project, cell-based, HEK293, membrane potential dye, duplicate (AID 434950;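 active = membrane potential signal rise above negative control mean plus 3 SD in both duplicates, also active in the earlier TRPC4 screen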); conditions: HEK293 TRPC6, membrane potential fluorescence, at 10 µM; active compounds read high
[11] = target: Short transient receptor potential channel 6 (Mus musculus) (UniProt Q61143); test: TRPC6 potentiation by TRPC4 potentiator hits, confirmation, selectivity assay for TRPC4 potentiator project, HEK293 cells, membrane potential dye, duplicate (AID 434952); conditions: HEK293 TRPC6, membrane potential dye fluorescence, at 10 µM, maximal acetylcholine added after compound; active compounds read high
[12] = target: Short transient receptor potential channel 4 (Mus musculus) (UniProt Q9QUQ5); test: calcium flux activators in TRPC4/5HT1a cells, counter-screen for TRPC4 activator project, cell-based, second counter screen, HEK293 TRPC4/5HT1a, Fluo-4 (AID 434977;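 active = calcium signal rise above buffer-control mean plus 5 SD in both duplicates, and also a hit in the primary screen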); conditions: Fluo-4 calcium flux, at 10 µM; active compounds read high
[13] = calcium flux inhibitors in TRPC4/5HT1a cells, confirmation, counter-screen for TRPC4 inhibitor project, cell-based, second counter screen, HEK293 TRPC4/5HT1a, Fluo-4 (AID 434978;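 active = primary screen active whose calcium signal fell more than 3 SD beyond the full-serotonin control mean in both duplicate plates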;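 as to outcome: serotonin given first at submaximal then at maximal dose after compound preincubation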); conditions: Fluo-4 calcium flux, at 10 µM, serotonin added to trigger calcium flux; active compounds read high
[14] = tested on: TRPC4 (mouse), co-expressed with 5HT1a in HEK293; test: calcium flux potentiators in TRPC4/5HT1a cells, confirmation, counter-screen for TRPC4 potentiator project, cell-based, second counter screen, HEK293 TRPC4/5HT1a, Fluo-4 (AID 434979;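 active = signal rise over 3 SD above mean of control wells given weak agonist, in both repeats and first screen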); conditions: Fluo-4 calcium flux, at 10 µM, serotonin added at its EC20 dose; active compounds read high
[15] = calcium flux activation in mu-opioid HEK293 cells, confirmation, counter-screen for TRPC4 activator project, cell-based, HEK293 mu-opioid receptor line (AID 449723;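 active = hit in primary screen, with calcium signal over 5 SD above buffer well mean in both duplicates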;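 also: counter screen cells carry the mu-opioid receptor alone and lack TRPC4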); conditions: Fluo-4 calcium fluorescence, at 10 µM; active compounds read high
[16] = calcium flux enhancement in mu-opioid HEK293 cells, confirmation, counter-screen for TRPC4 allosteric potentiator project, cell-based, HEK293 mu-opioid receptor line (AID 449724;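 active = calcium signal rise more than 3 SD above the low-dose agonist control mean, in both duplicate plates and the primary screen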); conditions: Fluo-4 calcium flux, at 10 µM, compound added before EC20 DAMGO stimulus; active compounds read high

## CCOc1ccc2[nH]c3c(N4CCN(c5ccccn5)CC4)ncnc3c2c1
[1]
  outcome: inactive
[2]
  outcome: inactive
[3]
  outcome: inactive
[4]
  outcome: inactive
[5]
  inhibition: 83% (active)
[6]
  outcome: inactive
[7]
  outcome: inactive
[8]
  outcome: inactive
[9]
  outcome: inactive
[10]
  outcome: inactive
[11]
  outcome: inactive
[12]
  outcome: inactive
[13]
  outcome: inactive
[14]
  outcome: inactive
[15]
  outcome: inactive
[16]
  outcome: inactive

## O/N=C/c1ccccc1Oc1ccc(Cl)cc1
[1]
  outcome: inactive
[2]
  outcome: inactive
[3]
  outcome: inactive
[4]
  outcome: inactive
[5]
  inhibition: 98% (active)
[6]
  outcome: inactive
[7]
  outcome: inactive
[8]
  outcome: inactive
[9]
  outcome: inactive
[10]
  outcome: inactive
[11]
  outcome: inactive
[12]
  outcome: inactive
[13]
  inhibition: 7.58% (active)
[14]
  outcome: inactive
[15]
  outcome: inactive
[16]
  outcome: inactive

## Cc1ccc(NC(=O)CNc2ccccc2CN(C)C2CCCCC2)cc1
[1]
  outcome: inactive
[2]
  outcome: inactive
[3]
  outcome: inactive
[4]
  outcome: inactive
[5]
  inhibition: 76% (active)
[6]
  outcome: inactive
[7]
  outcome: inactive
[8]
  outcome: inactive
[9]
  outcome: inactive
[10]
  outcome: inactive
[11]
  outcome: inactive
[12]
  outcome: inactive
[13]
  inhibition: 33.5% (active)
[14]
  outcome: inactive
[15]
  outcome: inactive
[16]
  outcome: inactive

## Cc1cc(OCC(=O)Nc2ccc(N3CCN(C)CC3)cc2)ccc1Cl
[1]
  outcome: inactive
[2]
  outcome: inactive
[3]
  outcome: inactive
[4]
  outcome: inactive
[5]
  inhibition: 79% (active)
[6]
  outcome: inactive
[7]
  outcome: inactive
[8]
  outcome: inactive
[9]
  outcome: inactive
[10]
  outcome: inactive
[11]
  outcome: inactive
[12]
  outcome: inactive
[13]
  outcome: inactive
[14]
  outcome: inactive
[15]
  outcome: inactive
[16]
  outcome: inactive

## CN1CCCCc2c1nc1ccccc1c2N (tested in a mixture with another compound)
[1]
  outcome: inactive
[2]
  outcome: inactive
[3]
  outcome: inactive
[4]
  outcome: inactive
[5]
  inhibition: 95% (active)
[6]
  inhibition: 83% (active)
[7]
  outcome: inactive
[8]
  outcome: inactive
[9]
  inhibition: 27% (active)
[10]
  outcome: inactive
[11]
  outcome: inactive
[12]
  outcome: inactive
[13]
  inhibition: 12.4% (active)
[14]
  outcome: inactive
[15]
  outcome: inactive
[16]
  outcome: inactive

## CCC(O)(c1ccc(OC)cc1)C(CN1CCOCC1)c1ccccc1 (stereo not given)
[1]
  outcome: inactive
[2]
  outcome: inactive
[3]
  outcome: inactive
[4]
  outcome: inactive
[5]
  inhibition: 92% (active)
[6]
  inhibition: 52% (active)
[7]
  outcome: inactive
[8]
  outcome: inactive
[9]
  outcome: inactive
[10]
  outcome: inactive
[11]
  outcome: inactive
[12]
  outcome: inactive
[13]
  inhibition: 14.9% (active)
[14]
  outcome: inactive
[15]
  outcome: inactive
[16]
  outcome: inactive

## O=C(Nc1cccc(Cl)c1)N1CCN2C(=O)c3ccccc3C12c1ccccc1 (stereo not given)
[1]
  outcome: inactive
[2]
  outcome: inactive
[3]
  outcome: inactive
[4]
  outcome: inactive
[5]
  inhibition: 69% (active)
[6]
  outcome: inactive
[7]
  outcome: inactive
[8]
  outcome: inactive
[9]
  outcome: inactive
[10]
  outcome: inactive
[11]
  outcome: inactive
[12]
  outcome: inactive
[13]
  outcome: inactive
[14]
  outcome: inactive
[15]
  outcome: inactive
[16]
  outcome: inactive

## c1ccc(Cn2c(CN3CCCC3)nc3ccccc32)cc1
[1]
  outcome: inactive
[2]
  outcome: inactive
[3]
  outcome: inactive
[4]
  outcome: inactive
[5]
  inhibition: 96% (active)
[6]
  inhibition: 67% (active)
[7]
  outcome: inactive
[8]
  outcome: inactive
[9]
  outcome: inactive
[10]
  outcome: inactive
[11]
  outcome: inactive
[12]
  outcome: inactive
[13]
  inhibition: 18% (active)
[14]
  outcome: inactive
[15]
  outcome: inactive
[16]
  outcome: inactive

## NS(=O)(=O)c1ccc(CCNCc2ccccc2OCc2ccc(Cl)cc2)cc1
[1]
  outcome: inactive
[2]
  outcome: inactive
[3]
  outcome: inactive
[4]
  outcome: inactive
[5]
  inhibition: 87% (active)
[6]
  inhibition: 54% (active)
[7]
  outcome: inactive
[8]
  outcome: inactive
[9]
  outcome: inactive
[10]
  outcome: inactive
[11]
  outcome: inactive
[12]
  outcome: inactive
[13]
  inhibition: 31.3% (active)
[14]
  outcome: inactive
[15]
  outcome: inactive
[16]
  outcome: inactive

## COc1ccc(C2=NN(C(=O)c3ccccc3)C(c3ccc(OC)c(OC)c3)C2)c(O)c1 (stereo not given)
[1]
  outcome: inactive
[2]
  outcome: inactive
[3]
  outcome: inactive
[4]
  outcome: inactive
[5]
  inhibition: 66% (active)
[6]
  outcome: inactive
[7]
  outcome: inactive
[8]
  outcome: inactive
[9]
  outcome: inactive
[10]
  outcome: inactive
[11]
  outcome: inactive
[12]
  outcome: inactive
[13]
  outcome: inactive
[14]
  outcome: inactive
[15]
  outcome: inactive
[16]
  outcome: inactive

## COc1ccc2nc(NCc3ccccc3)[nH]c2c1
[1]
  outcome: inactive
[2]
  outcome: inactive
[3]
  outcome: inactive
[4]
  outcome: inactive
[5]
  inhibition: 94% (active)
[6]
  inhibition: 50% (active)
[7]
  outcome: inactive
[8]
  outcome: inactive
[9]
  outcome: inactive
[10]
  outcome: inactive
[11]
  outcome: inactive
[12]
  outcome: inactive
[13]
  inhibition: 23.6% (active)
[14]
  outcome: inactive
[15]
  outcome: inactive
[16]
  outcome: inactive

## Cc1ccc(OCCn2c(C)nc3ccccc32)cc1
[1]
  outcome: inactive
[2]
  outcome: inactive
[3]
  outcome: inactive
[4]
  outcome: inactive
[5]
  inhibition: 94% (active)
[6]
  inhibition: 61% (active)
[7]
  outcome: inactive
[8]
  outcome: inactive
[9]
  outcome: inactive
[10]
  outcome: inactive
[11]
  outcome: inactive
[12]
  outcome: inactive
[13]
  inhibition: 13% (active)
[14]
  outcome: inactive
[15]
  outcome: inactive
[16]
  outcome: inactive

## Cc1cc(-c2csc3ncnc(N4CCN(C)CC4)c23)cc(C)c1C
[1]
  outcome: inactive
[2]
  outcome: inactive
[3]
  outcome: inactive
[4]
  outcome: inactive
[5]
  inhibition: 84% (active)
[6]
  inhibition: 49% (active)
[7]
  outcome: inactive
[8]
  outcome: inactive
[9]
  outcome: inactive
[10]
  outcome: inactive
[11]
  outcome: inactive
[12]
  outcome: inactive
[13]
  inhibition: 16.6% (active)
[14]
  outcome: inactive
[15]
  outcome: inactive
[16]
  outcome: inactive

## C=CCc1ccccc1OCC(CN1CCCCC1)OC(C)=O (stereo not given)
[1]
  outcome: inactive
[2]
  outcome: inactive
[3]
  outcome: inactive
[4]
  outcome: inactive
[5]
  inhibition: 74% (active)
[6]
  inhibition: 43% (active)
[7]
  outcome: inactive
[8]
  outcome: inactive
[9]
  outcome: inactive
[10]
  outcome: inactive
[11]
  outcome: inactive
[12]
  outcome: inactive
[13]
  outcome: inactive
[14]
  outcome: inactive
[15]
  outcome: inactive
[16]
  outcome: inactive

## Cc1ccc(C(C(=O)NC(C)(C)C)N(C(=O)CCC(=O)Nc2ccccn2)c2ccccc2F)cc1 (stereo not given)
[1]
  outcome: inactive
[2]
  outcome: inactive
[3]
  outcome: inactive
[4]
  outcome: inactive
[5]
  inhibition: 61% (active)
[6]
  outcome: inactive
[7]
  outcome: inactive
[8]
  outcome: inactive
[9]
  outcome: inactive
[10]
  outcome: inactive
[11]
  outcome: inactive
[12]
  outcome: inactive
[13]
  inhibition: 28.9% (active)
[14]
  outcome: inactive
[15]
  outcome: inactive
[16]
  outcome: inactive

Source: PubChem BioAssay
